System: Vero E6 infected with SARS-CoV-2
Assay: inhibition of SARS-CoV-2 cytopathic effect; higher = more antiviral protection, active = above 15
Settings: 48 h

Measured: inhibition of SARS-CoV-2 cytopathic effect

CN1[C@@H]2CC[C@H]1C[C@@H](OC(c1ccccc1)c1ccccc1)C2 [benztropine-mesylate]
inactive: 1 nM 1.74% | 8.33 nM -0.55% | 100 nM 1.26% | 833.33 nM -8.96% | 10000 nM -7.74%

O=C(O)CCNC(=O)c1ccccc1 [betamipron]
inactive: 1 nM -2.23% | 8.33 nM -0.21% | 100 nM 0.07% | 833.33 nM -1.91% | 10000 nM -2.18%

CCOC(=O)c1ccc(N)cc1 [benzocaine]
inactive: 1 nM -3.23% | 8.33 nM -2.13% | 100 nM -1.89% | 833.33 nM -4.68% | 10000 nM -1.78%

COc1ccc(-c2oc3c(CC=C(C)C)c(O)cc(O)c3c(=O)c2O)cc1 [icaritin]
inactive: 1 nM -1.11% | 8.33 nM 0.17% | 100 nM 0.02% | 833.33 nM -0.36% | 10000 nM 2.24%

O=C(O[C@H]1CN2CCC1CC2)N(Cc1cc(F)c(F)c(F)c1)c1cccc(F)c1 [tarafenacin]
inactive: 1 nM 1.69% | 8.33 nM -0.35% | 100 nM 2.28% | 833.33 nM -1.46% | 10000 nM -7.54%

Nc1ccc2cc3ccc(N)cc3nc2c1 [proflavine-hemisulfate]
inactive: 1 nM -1.46% | 8.33 nM -2.57% | 100 nM -0.42% | 833.33 nM 1.94% | 10000 nM -8.75%

O=C(O)Cc1ccc(OCc2ccccc2)c(Cl)c1 [benzofenac]
inactive: 1 nM -0.05% | 8.33 nM 4.15% | 100 nM 1.74% | 833.33 nM 1.88% | 10000 nM 0.27%

CC1CCC(NC(=O)N(CCCl)N=O)CC1 (stereo not given) [semustine]
inactive: 1 nM 1.43% | 8.33 nM 1.15% | 100 nM -3.63% | 833.33 nM -1.54% | 10000 nM 0.45%

COc1ccccc1N1CCN(CCCCNC(=O)c2ccc3ccccc3c2)CC1
inactive: 1 nM -1.05% | 8.33 nM 0.24% | 100 nM 1.14% | 833.33 nM -0.36% | 10000 nM -6.44%

CC[C@@H](CO)NC(=O)[C@@H]1C=C2c3cccc4c3c(cn4C)C[C@H]2N(C)C1 [methysergide]
inactive: 1 nM -0.52% | 8.33 nM 0.46% | 100 nM 0.82% | 833.33 nM 1.51% | 10000 nM 0.92%

FC(F)(F)c1cccc(C2=CCN(CCc3ccc4ccccc4c3)CC2)c1 [xaliproden]
inactive: 1 nM -0.86% | 8.33 nM -1.4% | 100 nM 1.4% | 833.33 nM 0.49% | 10000 nM 0.49%

COc1cc(C=O)ccc1O [vanillin]
inactive: 1 nM 1.74% | 8.33 nM 0.89% | 100 nM 1.04% | 833.33 nM -1.54% | 10000 nM -2.8%

Cc1ncc([N+](=O)[O-])n1CC(O)CN1CCOCC1 (stereo not given) [morinidazole]
inactive: 1 nM -0.31% | 8.33 nM -0.21% | 100 nM -0.51% | 833.33 nM -1.22% | 10000 nM -0.64%

CC1(C)CNc2cc(NC(=O)c3cccnc3NCc3ccncc3)ccc21 [motesanib]
inactive: 1 nM -2.26% | 8.33 nM -1.53% | 100 nM -1.67% | 833.33 nM 1.7% | 10000 nM 1.82%

Nc1nc(N)c2nc(-c3ccccc3)c(N)nc2n1 [triamterene]
inactive: 1 nM 0.51% | 8.33 nM 2.72% | 100 nM 4.04% | 833.33 nM 0.17% | 10000 nM -2.92%

CC(C)(C)C(=O)C(Oc1ccc(Cl)cc1)n1ccnc1 (stereo not given) [climbazole]
inactive: 1 nM -1.08% | 8.33 nM 1.03% | 100 nM -1.59% | 833.33 nM -1.58% | 10000 nM 0.15%

COc1cc(OC)cc(N(CCNC(C)C)c2ccc3ncc(-c4cnn(C)c4)nc3c2)c1 [erdafitinib]
inactive: 1 nM 1.71% | 8.33 nM -0.38% | 100 nM 0.68% | 833.33 nM -1.43% | 10000 nM 11.7%

CCCCCCCCCCCCCC[C@@H](O)[C@@H](O)[C@@H](N)CO [phytosphingosine]
inactive: 1 nM -6.1% | 8.33 nM -0.27% | 100 nM -1.1% | 833.33 nM -3.05% | 10000 nM -6.04%

O=C(NN1C(=O)[C@@H]2[C@@H]3C=C[C@@H]([C@H]4C[C@@H]34)[C@@H]2C1=O)c1ccc(C(F)(F)F)cc1 [tecovirimat]
inactive: 1 nM 1.41% | 8.33 nM 2.44% | 100 nM 2.71% | 833.33 nM 0.04% | 10000 nM -0.46%

Cc1cc(C(=CNc2ccc(Cl)cc2)C(=O)Nc2ccc(Cl)cc2)on1
inactive: 1 nM -1.14% | 8.33 nM -1.99% | 100 nM -2% | 833.33 nM -0.86% | 10000 nM 0.28%

CCO/N=C(\C(=O)N[C@@H]1C(=O)N2C(C(=O)[O-])=C(Sc3nc(-c4cc[n+](C)cc4)cs3)CS[C@H]12)c1nsc(NP(=O)(O)O)n1 [ceftaroline-fosamil]
inactive: 1 nM 3.38% | 8.33 nM 2.02% | 100 nM 4.54% | 833.33 nM 4.34% | 10000 nM 3.55%

CCC(C)(C)C(=O)O[C@H]1C[C@@H](C)C=C2C=C[C@H](C)[C@H](CC[C@@H]3C[C@@H](O)CC(=O)O3)[C@H]21 [simvastatin]
inactive: 1 nM -3.26% | 8.33 nM 0.13% | 100 nM -0.41% | 833.33 nM -0.83% | 10000 nM 5.01%

COc1cc(Nc2ncc(F)c(Nc3ccc4c(n3)NC(=O)C(C)(C)O4)n2)cc(OC)c1OC
inactive: 1 nM -3.02% | 8.33 nM -0.43% | 100 nM -2.04% | 833.33 nM -4.61% | 10000 nM -4.19%

CCS(=O)(=O)c1cccc(-c2cc(C(=O)NC3CCN(C)CC3)c(C)c3[nH]c4ncc(C)cc4c23)c1
inactive: 1 nM 3.23% | 8.33 nM 0.63% | 100 nM 1.19% | 833.33 nM -0.44% | 10000 nM -2.17%

CCCCCCCCCCCC(=O)N(CCO)CCO [lauric-diethanolamide]
inactive: 1 nM 1.82% | 8.33 nM 1.8% | 100 nM -1.44% | 833.33 nM 1.01% | 10000 nM -2.1%

CC1(C)CC(Oc2ccc(-c3ccc(-c4cn[nH]c4)cc3O)nn2)CC(C)(C)N1
inactive: 1 nM 1.13% | 8.33 nM 0.25% | 100 nM 2.2% | 833.33 nM -9.03% | 10000 nM -14.9%

CCN(CC)CCCCNc1ncc2cc(-c3c(Cl)cccc3Cl)c(NC(=O)NC(C)(C)C)nc2n1
inactive: 1 nM -1.36% | 8.33 nM -1.31% | 100 nM 2.1% | 833.33 nM -1.78% | 10000 nM 13.4%

O=C(NCc1ccccc1)c1csc(Nc2ccncn2)n1 [thiazovivin]
inactive: 1 nM -2.48% | 8.33 nM 1.22% | 100 nM -1.94% | 833.33 nM -2% | 10000 nM -11.5%

CCCCc1nn(-c2ccccc2C(F)(F)F)c(=O)n1Cc1ccc(-c2ccccc2S(=O)(=O)NC(=O)c2sccc2C)cc1
inactive: 1 nM 0.19% | 8.33 nM -0.03% | 100 nM 2.56% | 833.33 nM -2.77% | 10000 nM -1.65%

Cc1c(C(=O)NCCCO)cnn1-c1nc(-c2cccc(C(F)(F)F)c2)cs1
inactive: 1 nM 2.55% | 8.33 nM 3.83% | 100 nM 3.4% | 833.33 nM 5.36% | 10000 nM -0.86%

C=CC(=O)Nc1cc(Nc2nccc(-c3cn(C)c4ccccc34)n2)c(OC)cc1N(C)CCN(C)C [osimertinib]
inactive: 1 nM 1.08% | 8.33 nM 0.08% | 100 nM -5.65% | 833.33 nM -10.8% | 10000 nM -16.5%

N#CSc1cc(SC#N)c(N)nc1N
inactive: 1 nM -1.78% | 8.33 nM 0.62% | 100 nM 3.56% | 833.33 nM 0.7% | 10000 nM 11.2%

COc1cc(NS(C)(=O)=O)ccc1Nc1c2ccccc2nc2ccccc12 [amsacrine]
inactive: 1 nM -2.31% | 8.33 nM 1.72% | 100 nM -0.21% | 833.33 nM -6.01% | 10000 nM -5.76%

O=C1Nc2ccccc2C2(CCN(CCc3ccc(C(F)(F)F)cc3)CC2)O1
inactive: 1 nM -1.89% | 8.33 nM -4.51% | 100 nM -1.41% | 833.33 nM -2.49% | 10000 nM -3.73%

CCOC(=O)c1ccc(N(C)c2csc(-c3ccccc3)n2)cc1 [neuropathiazol]
inactive: 1 nM -0.18% | 8.33 nM 1.78% | 100 nM 0.85% | 833.33 nM 2.12% | 10000 nM 2.67%

COC1=CC(=O)C[C@@H](C)[C@]12Oc1c(Cl)c(OC)cc(OC)c1C2=O [griseofulvin]
inactive: 1 nM 1.17% | 8.33 nM 0.82% | 100 nM 0.95% | 833.33 nM 2.52% | 10000 nM 1.84%

C=C1CC[C@H](O)C/C1=C/C=C1\CCC[C@]2(C)[C@@H]([C@H](C)/C=C/[C@H](C)C(C)C)CC[C@@H]12 [ergocalciferol]
inactive: 1 nM 0.88% | 8.33 nM 0.86% | 100 nM 0.95% | 833.33 nM 0.55% | 10000 nM 0.72%

C#C[C@]1(OC(C)=O)CC[C@H]2[C@@H]3CCC4=CC(=NO)CC[C@@H]4[C@H]3CC[C@@]21CC (mixture of isomers) [norgestimate]
inactive: 1 nM -3.21% | 8.33 nM 0.96% | 100 nM 1.62% | 833.33 nM -2.37% | 10000 nM -3.22%

Nc1ncnc2c1ncn2C1CCCO1 (stereo not given)
inactive: 1 nM 2.17% | 8.33 nM 3.9% | 100 nM -1% | 833.33 nM 2.95% | 10000 nM -0.8%
